HT1080 IDH1KD tx – qHTS for induction of synthetic lethality in tumor cells producing 2HG: qHTS for the HT-1080-IDH1KD cell line; Potency, µM (titrated, usually from 46.1 µM), most hits filed as cytotoxic; AID 686971, 2013; HT-1080 IDH1 knockdown viability, ATP luminescence, 48 h; 360,000 tested, 2% active
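Assay cells: HT-1080 with IDH1 knockdown, 750 per well, RPMI/5% FBS. Exposure: 48 h at 37 °C following 2 h pre-incubation. Read: CellTiter-Glo luminescence; fitted concentration-response, curve class assigned.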
SW480 rerep – A quantitative high throughput screen for small molecules that induce DNA re-replication in SW480 colon adenocarcinoma cells; SW480 DNA re-replication, Hoechst DNA content imaging, 48 h; Potency, µM (highest dose often 46.1 µM), usual class: activators; 340,000 tested, 1.8% active; AID 624297, 2012; also: nearly all actives have a fitted effect of over 55% in size
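DNA re-replication was detected as more nuclei of elevated Hoechst intensity after 48 hr exposure to compound (23 nL pinned per well of 250 cells).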
KB-3-1 tox – qHTS assay for MDR1-selective chemotherapeutics: Primary screen using the parental adenocarcinoma cell KB-3-1. KB-3-1 viability, CellTiter-Glo ATP luminescence, 72 h. Potency, µM (series often up to 46.1 µM), most hits filed as cytotoxic. 400,000 tested, 1.4% active. AID 1347075, 2019; also: nearly all actives have a fitted effect of over 60% in size
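Cytotoxicity measured as CellTiter-Glo luminescence after 72 h at 37 C. Compound titrations were pinned onto drug-naive KB-3-1 parental adenocarcinoma cells grown in DMEM with 10% FBS, and normalized data fitted to concentration-response curves.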
MCF10A rereplic – A quantitative high throughput screen for small molecules that induce DNA re-replication in MCF 10a normal breast cells; MCF 10A DNA re-replication, Hoechst nuclear intensity, 48 h; Potency, µM (titrated, usually from 46.1 µM), actives largely listed as activators; 350,000 tested, 2.9% active; AID 624296, 2012; also: nearly all actives have a fitted effect of over 50% in size
HT1080-NT tox – qHTS for induction of synthetic lethality in tumor cells producing 2HG: qHTS for the HT-1080-NT fibrosarcoma cell line; HT-1080-NT fibrosarcoma viability, CellTiter-Glo ATP luminescence, 48 h; Potency, µM (titrated, usually from 46.1 µM), most hits filed as cytotoxic; 360,000 tested, 1.6% active; AID 686970, 2013;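 also: NT is the 2HG producing partner of a matched IDH1 knockdown line; nearly all actives have a fitted effect of over 55% in size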
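Luminescent CellTiter-Glo readout after 48 hours of compound exposure at 37 degrees C defined viability of HT-1080-NT cells. Activity was normalized to DMSO wells and cell-free media wells; concentration-response curves were fitted and assigned curve classes.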
KB-V1 cytotox – qHTS assay for MDR1-selective chemotherapeutics: Primary screen using the drug-selected MDR subline cells KB-V1; KB-V1 MDR cells viability, CellTiter-Glo, 72 h; Potency, µM (doses to about 46.1 µM), actives largely listed as cytotoxic; 400,000 tested, 3.4% active; also: nearly all actives have a fitted effect of over 60% in size
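Compound-treated KB-V1 multidrug-resistant cells, 72 h, 37 degrees C; viability by CellTiter-Glo. Fitted qHTS curves give the values.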
Each line names hits and unclear results; the compound was inactive in the other large screens. Hits are enriched below; roughly 8% of the tested compounds scored in any of these assays. Calls follow the shape of the dose curve; as a rule, active = well fitted curve in the direction sought with a large enough effect; inconclusive = small, poorly fitted or top-dose-only effect, or another doubt; inactive = no such curve, though single readings can be large; an effect the other way counts as inactive or inconclusive.

CCN(CC)S(=O)(=O)c1csc(C(=O)NCc2ccccc2)c1	KB-V1 cytotox 20.6µM
Oc1ccc(Nc2nc(-c3ccc(O)cc3)cs2)cc1	HT1080 IDH1KD tx inconclusive, SW480 rerep inconclusive, KB-3-1 tox inconclusive, MCF10A rereplic 12.6µM, HT1080-NT tox inconclusive
CCOC(=O)c1[nH]c2ccccc2c1NC(=O)c1ccc(OCC)cc1	none (no result: HT1080 IDH1KD tx, SW480 rerep, MCF10A rereplic, HT1080-NT tox)
COc1ccc(C(=O)C2CCCN(Cc3cnc(N4CCCC4)s3)C2)cc1OC (configuration not stated)	none
Clc1ncc(CN2CCN(c3ccccc3)CC2)s1	none
Cn1c(Cc2ccc3c(c2)OCO3)nnc1SCC(=O)N1CCc2ccccc2C1	KB-V1 cytotox 16.4µM
S=C1SCN(Cc2cccnc2)CN1Cc1ccccc1	HT1080 IDH1KD tx 20.6µM, HT1080-NT tox inconclusive
O=C(OCc1cn(Cc2ccccc2)nn1)c1ccccc1	none
CCOC(=O)/C=c1\s/c(=C\c2ccc(C#N)cc2)c(=O)n1CC(=O)NCc1ccco1	MCF10A rereplic inconclusive
NC(=S)n1[nH]c(-c2ccc([N+](=O)[O-])cc2)c(N=Nc2cccc(Cl)c2)c1=O	HT1080 IDH1KD tx inconclusive, KB-3-1 tox 21µM, MCF10A rereplic inconclusive, HT1080-NT tox inconclusive, KB-V1 cytotox inconclusive
Cc1ccc2oc(-c3ccc(C)c(NC(=S)NC(=O)c4cccs4)c3)nc2c1	MCF10A rereplic 10µM
O=C(Nc1cccnc1)c1ccc(CN2CCc3ccccc3C2)cc1	KB-V1 cytotox inconclusive
COc1cccc(/C=N/Nc2nnc3c(n2)[nH]c2ccccc23)c1OC	SW480 rerep inconclusive, KB-3-1 tox inconclusive
COc1ccc2cc(-c3ccn[nH]3)ccc2c1	KB-3-1 tox 7.3µM, KB-V1 cytotox inconclusive
C=C(C)Cn1c(SCCCO)nc2c1c(=O)[nH]c(=O)n2C	none
COc1cccc(N=c2oc3ccccc3cc2-c2nc3ccccc3[nH]2)c1	HT1080 IDH1KD tx inconclusive, HT1080-NT tox inconclusive, KB-V1 cytotox 18µM
COc1cccc(-c2csc(N3CCN(C(=S)Nc4ccccc4)CC3)n2)c1	HT1080-NT tox 22µM
COc1cccc(C(c2c(N)[nH]c(=S)[nH]c2=O)c2c(N)[nH]c(=S)[nH]c2=O)c1	SW480 rerep 5.17µM
Cc1cc(NS(=O)(=O)c2ccc(NC(=O)c3ccc(F)cc3)cc2)nc(C)n1	none
CCOc1ccccc1Nc1nc2ccc(C)cc2n2cnnc12	KB-V1 cytotox inconclusive
Cn1c(/C(C#N)=C/c2ccc(O)cc2)nc2ccccc21	none
CCN(CC)Cc1cc(C(C)=O)ccc1OCC(C)C	KB-V1 cytotox inconclusive
Cc1sc(NC(=O)c2ccco2)c(CN2CCN(c3ccccn3)CC2)c1C	KB-3-1 tox 20.6µM, MCF10A rereplic inconclusive, KB-V1 cytotox inconclusive
NC(c1ccccc1)c1csc(NC(=O)Nc2cccc(Cl)c2)n1 (configuration not stated)	HT1080 IDH1KD tx 16.4µM, HT1080-NT tox 20.6µM (no result: SW480 rerep, MCF10A rereplic)
Cc1ccccc1Cn1cc(NC(=O)c2cc3nc(-c4ccco4)cc(C(F)(F)F)n3n2)cn1	none
O=C(NNC(=O)c1ccccc1Cl)c1cccs1	KB-V1 cytotox inconclusive
CCC(=O)c1ccc(OCC(=O)OCC(=O)NCc2cccs2)cc1	none
O=C(O)c1ccc(-c2ccc(/C=N/Nc3ccc([N+](=O)[O-])cc3)o2)cc1	SW480 rerep 18µM, MCF10A rereplic 18µM
CC(C)CN1C(=O)C(=O)N(CC(=O)N2CCC(Cc3ccccc3)CC2)C1=O	KB-V1 cytotox inconclusive
COc1ccc(OC)c(CNCc2c(C(=O)O)n(Cc3cccc(F)c3)c3cc(OC)ccc23)c1	none (no result: HT1080 IDH1KD tx, SW480 rerep, MCF10A rereplic, HT1080-NT tox)
Oc1ccc(Cl)cc1C1=NNC(c2cc(Br)cc3c2OCOC3)C1 (configuration not stated)	KB-3-1 tox inconclusive
CCN(CC)CCCN1C(=O)C(=O)/C(=C(/O)c2ccc3c(c2)OCCO3)C1c1ccco1 (configuration not stated)	none
CCOC(=O)N1CCN(S(=O)(=O)N2CCCC(C(=O)NCc3ccc(OC)cc3)C2)CC1 (configuration not stated)	none
CCOC(=O)c1ccccc1NC(=O)CN1C(=O)CC(c2ccccc2)Sc2ccccc21 (configuration not stated)	KB-3-1 tox inconclusive, KB-V1 cytotox 11.6µM (no result: HT1080 IDH1KD tx, SW480 rerep, MCF10A rereplic, HT1080-NT tox)
Cc1c(Cl)cccc1NC(=O)Cn1nc(C)c2sc3ccccc3c2c1=O	none (no result: HT1080 IDH1KD tx, SW480 rerep, MCF10A rereplic, HT1080-NT tox)
O=S(=O)(NCc1ccccc1)c1ccccc1NCCc1ccccc1	none
O=C(NC1CCCC1)c1ccc(CSCc2ccccc2F)o1	KB-V1 cytotox 15µM
CCCc1ccc(-c2cc(C(=O)N/N=C/c3ccc([N+](=O)[O-])o3)c3ccccc3n2)cc1	HT1080 IDH1KD tx 6.5µM, SW480 rerep 7.1µM, KB-3-1 tox 12µM, MCF10A rereplic 5µM, HT1080-NT tox 7.3µM, KB-V1 cytotox 8.2µM
O=C(Nc1ccccc1C(=O)Nc1nnc(C(F)(F)F)s1)c1ccccc1	HT1080 IDH1KD tx 4.6µM, KB-3-1 tox inconclusive, MCF10A rereplic inconclusive, HT1080-NT tox 3.3µM, KB-V1 cytotox inconclusive

Screening results from PubChem.
